Here are results for 16 compounds from PubChem BioAssay (NCATS).

Experiment [1] in a line: UWB1.289 Cancer Cell Toxicity qHTS against the NCATS CANVASS Library (AID 1347347). Also: nearly all actives have a fitted effect of over 60% in size. Also: potency is read from the fitted curve at half-maximal effect. The method, boiled down:
(§1)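 ATP content after 72 h treatment, detected by CellTiter-Glo luminescence (15min room-temperature development), reflects cell viability. Wells contained 1000 cells and received compounds at 11 concentrations.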
In general terms: In qHTS, concentration-response curves come from the screen itself.

The nature of experiment [2]: Panc-1005 Cancer Cell Toxicity qHTS against the NCATS CANVASS Library (AID 1347349). Also: nearly all actives have a fitted effect of over 60% in size. Also: potency is read from the fitted curve at half-maximal effect. The method, boiled down:
as §1

Experiment [3] is described as follows: UWB1.289-WTBRCA1 Cancer Cell Toxicity qHTS against the NCATS CANVASS Library (AID 1347354). The method, boiled down:
(§2)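 Luminescent ATP read-out (CellTiter-Glo, 15min at room temperature) measures survival after cells face an 11-point compound series for 72 hours at 37 degrees C/5% CO2.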

A short description of experiment [4]: qHTS for Hypoxia signaling pathway (HIF-1) agonists against the NCATS CANVASS Library (AID 1347375). Put shortly: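 ME-180 HRE-bla reporter cells; 2,000/well, 0.5% dialyzed FBS; cpd added after 5 h, 17 h 37C/5% CO2; CCF4-AM 2 h RT; FRET 460/530 nm; CellTiter-Glo viability same wells, 30 min.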
Experiment [5] concerns the target Cytochrome P450 3A4 (Homo sapiens) (UniProt P08684). In words: qHTS Assay for Activators of Cytochrome P450 3A4 (AID 885). Also: nearly all actives have a fitted effect of over 65% in size. Put shortly: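 Human CYP3A4 (20 nM) with Luciferin-PPXE at 25 uM (its KM) in 200 mM KPO4; 10 min compound preincubation, then NADPH regeneration and 60 min reaction at RT. Luciferin read by luminescence; normalized to 57 uM ketoconazole full inhibition.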

Experiment [6] can be described thus: Confirmation and Secondary Assay for Modulators of Hemoglobin Beta Chain Splicing at IVS2 654 locus (AID 910).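 Also: HeLa cells stably carrying EGFP split by mutant beta-globin IVS2-654 intron.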 The method, boiled down: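 HeLa cells stably expressing EGFP interrupted by β-globin IVS2-654 intron, seeded overnight in Opti-MEM/2% FCS, then treated 2 days at 37 °C. Restored splicing read as total peak GFP intensity per well by laser scanning cytometry (488 nm excitation, 500–520 nm emission); 500 nM antisense PNA as control.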

The nature of experiment [7]: Confirmation and Secondary Assay for Modulators of Hemoglobin Beta Chain Splicing at IVS2 705 locus (AID 930).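 Also: HeLa cells stably expressing the EGFP-705 splicing reporter; GFP fluorescence per well restored by corrected splicing of the IVS2-705 intron in EGFP; series mostly up to about 46 µM.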 The method, boiled down:
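Secondary splice-site specificity test uses HeLa expressing CMV-driven EGFP interrupted by IVS2-705; cells were treated 2 days at 37C with 500 nM antisense PNA as positive control.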

Experiment [8] can be described thus: HPAF-II Cancer Cell Toxicity qHTS against the NCATS CANVASS Library (AID 1347346). Also: nearly all actives have a fitted effect of over 55% in size. Also: potency is read from the fitted curve at half-maximal effect. The method, boiled down:
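Luminescence from CellTiter-Glo, added after 72 h compound exposure and a 15 min room-temperature incubation, served as the viability readout. HPAF-II cells (1000/well) received an 11-point concentration series.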

A short description of experiment [9]: qHTS for Antimalaria activity screened against the NCATS CANVASS Library (AID 1347380). Also: nearly all actives have a fitted effect of over 40% in size. Also: potency is read from the fitted curve at half-maximal effect. The method, boiled down:
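Dd2 strain, infected erythrocytes 2.5% Hct final / 0.3% parasitemia. 11-pt qHTS titration, 72 h, 37C, 5% O2, 5% CO2. Lysis buffer + SYBR Green, 18 h, fluorescence 485/535 nm.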

Experiment [10] is described as follows: qHTS assay for small molecule disruptors of mitochondrial membrane potential screened against the NCATS CANVASS Library (AID 1347389). Also: nearly all actives have a fitted effect of over 60% in size. Also: potency is read from the fitted curve at half-maximal effect. Put shortly:
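HepG2, 2,000 cells/well, attached overnight; compound 1 hr, 37C, 5% CO2; Mito-MPS dye 30 min, 37C; fluorescence 535 nm (monomer) and 590 nm (aggregate); decreased 590/535 ratio = depolarization.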

Experiment [11] in a line: COV-362 Cancer Cell Toxicity qHTS against the NCATS CANVASS Library (AID 1347352). Also: series mostly up to about 38 µM. Put shortly:
as §2

Each structure is given as a SMILES string. Records with an inconclusive call do not appear. The source made the active and inactive calls. Calls follow the shape of the dose curve; as a rule, active = well fitted curve in the direction sought with a large enough effect; inconclusive = small, poorly fitted or top-dose-only effect, or another doubt; inactive = no such curve, though single readings can be large; an effect the other way counts as inactive or inconclusive. Square brackets hold non-standard residues; d marks the D form. Peptide text beside a SMILES is read from it. ξ: configuration not given here. ξL = CC(C)CC(N)C(=O)O

Cytochrome P450 3A4 (Homo sapiens), sequence (P08684 whole entry, looked up): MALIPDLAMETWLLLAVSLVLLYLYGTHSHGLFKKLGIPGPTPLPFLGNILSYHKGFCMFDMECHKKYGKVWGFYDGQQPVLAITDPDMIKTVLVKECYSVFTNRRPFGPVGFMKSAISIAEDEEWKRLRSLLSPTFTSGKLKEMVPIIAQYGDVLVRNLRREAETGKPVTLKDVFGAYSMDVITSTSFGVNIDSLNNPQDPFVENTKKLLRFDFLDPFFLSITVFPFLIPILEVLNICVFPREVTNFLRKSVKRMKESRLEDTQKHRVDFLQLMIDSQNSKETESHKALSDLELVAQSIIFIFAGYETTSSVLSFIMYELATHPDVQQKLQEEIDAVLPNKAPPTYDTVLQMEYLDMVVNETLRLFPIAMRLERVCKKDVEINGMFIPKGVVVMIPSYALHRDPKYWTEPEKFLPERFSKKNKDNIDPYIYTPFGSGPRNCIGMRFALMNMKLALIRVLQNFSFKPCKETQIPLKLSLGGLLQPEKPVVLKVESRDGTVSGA

As to `COC(=O)[C@@]1(C)CCC[C@]2(C)c3cc(OC)ccc3CC[C@@H]12`, the Potency entry in experiment [1], in [2] and in experiment [3] was “inactive” throughout. The call in experiment [4] was inactive.

Take `O=C1CC(c2ccc(O)cc2)Oc2ccccc21` (centres undefined): the Potency result in [5], in [8], in [2] and in experiment [9] was “inactive” throughout. The call in experiment [6], in experiment [7] and in [4] was inactive. Also, the figures for the Potency in experiment [1] and in experiment [10] were 3.75 µM (active) and 14.8 µM (active), respectively.

Regarding `CC(=O)c1c(C)cc2c(c1O)C(=O)c1c(O)cc(O)cc1C2=O`, the Potency result in [1], in [11], in experiment [3], in [9] and in experiment [10] was “inactive” throughout.

For the compound `O=Cc1ccc2n1C[C@]1(C[C@H](O)[C@@H](CO)O1)OC2`, the Potency entry in [1], in experiment [11], in experiment [9] and in experiment [10] was “inactive” in each case. In [4], the call was inactive.

As for `CC(C)=CCCC(C)(O)[C@H]1CC=C(C)C(O)C1` (some centres undefined), the Potency result in [8], in [1], in experiment [2], in experiment [3] and in experiment [10] was “inactive” each time. The outcome in experiment [4] was inactive.

Turning to `COc1cc2oc3ccccc3c(=O)c2cc1OC`, the Potency entry in [1], in [11] and in [3] was “inactive” in each case. The compound was called inactive in experiment [4]. In [9], the Potency is 4.9 nM (active).

As to `C=C[C@@]1(C)CC[C@@H]([C@H](C)C(C)=O)O1`, the Potency entry in [1], in experiment [2] and in [11] was “inactive” in each case. Moreover, the compound was called inactive in [4].

With `COC(=O)[C@@]12Oc3cccc(O)c3C(O)=C1C(=O)C[C@H](C)[C@H]2O`, the Potency result in experiment [1], in [2], in [3], in experiment [9] and in [10] was “inactive” throughout. The result in experiment [4] was inactive.

Consider `C=C(C)C(=O)O[C@H]1C[C@@]2(C)OC(=CC2=O)/C(C)=C\[C@H]2OC(=O)C(=C)[C@H]12`, for which the Potency in [8] is 6.68 µM (active); in [1], 9.41 µM (active); in [9], 265 nM (active).

Consider `C[C@@]12CCC[C@@](C)(C(=O)O)[C@H]1CC[C@@]13C[C@@H](CC[C@H]12)[C@](C)(O)C3`, for which the Potency result in experiment [8], in [1], in [11], in experiment [3] and in [9] was “inactive” in each case. In addition, the call in [4] was inactive.

Consider `C/C(=C\[C@@H](C)CC/C=C/CC/C=C/C(=O)O)[C@@H](O)[C@H](C)C(=O)CCCC1CC(=O)NC(=O)C1`, for which the Potency entry in [1], in experiment [2], in [3] and in [9] was “inactive” in each case. In addition, the compound was classed as inactive in [4].

`C=CC(C)(C)C(=O)[C@@H](C)[C@@H]1CC[C@@](C)(C=C)O1`: the Potency result in experiment [1], in experiment [2], in experiment [11], in experiment [3] and in [9] was “inactive” in each case. Further, in experiment [4], the compound was classed as inactive.

As for `CN1CC[C@@]2([C@@]34CCN(C)[C@@H]3Nc3ccccc34)c3ccccc3N[C@@H]12`, the Potency entry in [8], in experiment [1] and in [3] was “inactive” throughout. Moreover, in experiment [9], the Potency is 211 nM (active).

Consider `CC[C@@H](C)[C@H]1NC(=O)C(CC(C)C)NC(=O)[C@@H](CC(C)C)NC(=O)[C@H](Cc2c[nH]c3ccccc23)NC(=O)CNC(=O)[C@@H](CC(N)=O)NC1=O` (stereo partly drawn) (cyclo(GW[dL][ξL][dI][dN])), for which the Potency result in experiment [8] and in [1] was “inactive” in each case. In addition, the outcome in [4] was inactive.

Take `COc1ccc(-c2oc3cc(OC)cc(OC)c3c(=O)c2O)cc1`: the Potency result in [8], in experiment [11] and in experiment [10] was “inactive” in each case. For the same compound, the Potency in experiment [1] was 18.8 µM (active). The outcome in [4] was inactive.

`CC[C@H]1[C@@H](C)[C@@H](c2cc(OC)c(OC)cc2OC)[C@H](C)[C@@H](c2cc(OC)c(OC)cc2OC)[C@@]12C=C(OC)C(=O)C=C2OC`: the Potency in [1] is 23.6 µM (active); in experiment [2] it was 16.8 µM (active). For the same compound, the compound was called inactive in experiment [4].
